PubChem BioAssay AID652054 (National Center for Advancing Translational Sciences (NCATS), 2013)
Where “and” joins values, the source holds several entries; their conditions need not be identical. Identical values can stand only once. In all, about 360,000 compounds went through this assay and about 9,100 (2.5%) were called active. Another 4% or so got no clear call; they are omitted. The list comes from a sample in which actives are over-represented; it also holds similar structures and randomly drawn compounds. Values without a mark were called inactive. Rule as the data show it: active = max response below about -50%; inconclusive = no clear call, values can overlap the other calls; inactive = above that.

Biological target: D(3) dopamine receptor (Homo sapiens) (UniProt P35462)
Sequence (P35462 whole entry, looked up): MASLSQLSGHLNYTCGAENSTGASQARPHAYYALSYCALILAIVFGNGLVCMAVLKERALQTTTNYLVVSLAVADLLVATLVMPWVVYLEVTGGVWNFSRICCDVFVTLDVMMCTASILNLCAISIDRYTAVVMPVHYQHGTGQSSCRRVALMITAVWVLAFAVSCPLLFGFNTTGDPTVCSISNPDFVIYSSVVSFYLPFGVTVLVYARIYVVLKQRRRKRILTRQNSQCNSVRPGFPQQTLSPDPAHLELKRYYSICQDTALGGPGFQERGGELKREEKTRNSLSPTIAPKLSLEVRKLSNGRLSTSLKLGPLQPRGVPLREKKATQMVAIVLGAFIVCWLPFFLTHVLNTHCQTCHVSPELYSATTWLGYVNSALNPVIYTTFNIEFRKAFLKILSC
Assay: qHTS of D3 Dopamine Receptor Antagonist: qHTS
Details: D3R cells, DiscoveRx beta-arrestin luminescence, antagonist mode; active compounds read low
How it was run: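 Cells expressing the human receptor were seeded at 1500 cells/well, incubated overnight at 37 degrees C in 5% CO2, then exposed to library compounds with dopamine controls for 90 minutes at 37 degrees C before luminescent detection.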
% is scaled to controls: 0 for no effect and ±100 for the full control effect.

SMILES | max response, negative = inhibition
CCC(C)NCCOCCOc1ccc(Br)cc1C (centres undefined) | -71.5% (active)
CCCCCCCCN1C(=O)[C@H](CC(=O)NCc2cccc3ccccc23)C[C@@]2(C(=O)OC)CCCCC=C12 | 10.6%
COc1ccc(NC(=O)N(C)C[C@@H]2OCc3cn(nn3)CCCC(=O)N([C@H](C)CO)C[C@H]2C)c(OC)c1 | -1.72%
Cc1ccc(NC(=S)N(CCN(C)C)Cc2cccs2)cc1C | -25.3%
CC1(C(=O)Nc2ccc3c(c2)OCCO3)CN(S(C)(=O)=O)CC(=O)N1Cc1cccc(F)c1 (centres undefined) | 3.16%
COc1ccc(C(=O)OCC(=O)NCC2CCCCC2)cc1S(=O)(=O)N1CCCc2ccccc21 | 8.09%
COC(=O)CCNC(=O)c1ccc2[nH]c(C)c(C)c2c1 | -22.3%
COc1ccc(S(=O)(=O)N2CCCCC2c2cc(C(=O)NCc3ccc(F)cc3)no2)cc1 (centres undefined) | 8.77%
CCCC(c1nnnn1C(C)(C)C)N1CCN(Cc2ccccc2)CC1 (centres undefined) | -5.41%
O=C(c1cc2ccccc2o1)N1CCN(S(=O)(=O)c2ccc(Cl)s2)CC1 | -0.155%
CCc1ccccc1NC(=O)CN1CCN(C(=O)c2cc(C3CC3)nn2-c2ccccc2)CC1 | 13.7%
CCN1C(=NCc2ccc(OC)cc2)N[C@@H](CCc2ccccc2)[C@H](C(=O)NCc2ccc(OC)cc2)[C@H]1C | 4.01%
C[C@H](CO)N1C[C@H](C)[C@@H](CN(C)S(=O)(=O)c2ccc(F)cc2)OCc2cnnn2CCCC1=O | -22.3%
Cc1ccc(S(=O)(=O)N2CCN(S(=O)(=O)N3CCOCC3)CC2)cc1 | -75.3% (active)
COc1ccc(-c2cnc3c(c2)C(=O)N([C@H](C)CO)C[C@@H](C)[C@H](CN(C)Cc2ccccc2)O3)cc1 | 14.3%
COc1ccc(CCNC(=O)Nc2ccc3c(c2)c(=O)n(C)n3C)cc1OC | 6.66%
O=C(/C=C/c1ccccc1[N+](=O)[O-])OCC(=O)N1CCCC1 | 9.84%
COc1ccc(Nc2cc(=O)oc3ccccc23)cc1 | -15.7%
Cc1ccc(NC(=O)Cn2sc3ccccc3c2=O)cc1 | -0.282%
COc1ccc(C(CNC(=O)c2cccc(NS(=O)(=O)c3ccc(C)c(F)c3)c2)N2CCCC2)cc1 (centres undefined) | -55.7% (active)

SMILES | max response, negative = inhibition
CC[C@@H]1CC2=C(C(=O)OC(C)(C)O2)[C@@H](CC)O1 | 16.4%
CC(=O)N/C(=C/c1ccc(OC(F)F)cc1)C(=O)O | -58.1% (active)
COc1ccc(S(=O)(=O)N2CCN(CC(=O)N3CCNC3=O)CC2)cc1OC | 3.73%
O=C(COC(=O)c1ccc(F)cc1)NCC1COc2ccccc2O1 (centres undefined) | -19.4%
CC1(C(=O)NS(=O)(=O)c2cccc(F)c2)CCN1C(=O)c1cccc2ccccc12 (centres undefined) | -11.4%
COc1ccc(C(C)(C)C)cc1NC(=O)CCN1C(=O)C2CCCCC2C1=O (centres undefined) | 4.26%
COc1ccc(C(CC(=O)N2CCN(c3ccccc3)CC2)c2c(O)cc(OC)cc2OC)cc1 (centres undefined) | 8.17%
O=C(OCc1ccccc1)N1CCC2CC1c1ccc(-c3ccc4c(c3)OCO4)cc12 (centres undefined) | -78.9% (active)
Cc1ccc([N+](=O)[O-])cc1S(=O)(=O)N1CCCN(C)CC1 | -7.78%
CN(c1ccc(C(=O)N2CCc3ccccc3C2)cc1)S(C)(=O)=O | 30.4%
CC1(C(=O)Nc2cccc3c2CCCC3)CCN1C(=O)C1(c2ccccc2)CC1 (centres undefined) | 11.6%
CCNC(=S)NNC(=O)C1CCN(Cc2ccccc2)CC1 | -27.2%
CCOCC(=O)Nc1ncc(S(=O)(=O)c2ccc([N+](=O)[O-])cc2)s1 | 8.75%
O=C(CSc1ncn[nH]1)Nc1ccc(Br)cc1Br | -17.2%
N#CCCN(C(=S)Nc1ccc(Cl)c(Cl)c1)C1CCCCC1 | 2.54%
COc1ccc(C(CNC(=O)c2ccc(OCc3cscn3)cc2)N2CCCC2)cc1 (centres undefined) | -19.8%
CCCOc1ccc(F)cc1-c1cc(C(=O)Nc2ccc(F)c(Cl)c2)[nH]n1 | -15.7%
CCc1ccccc1NC(=S)N(CCN1CCCCCC1)Cc1ccco1 | -28.8%
OCC1OC(n2cnc3c(N4CCCC4)ncnc32)C(O)C1O (centres undefined) | 10.4%
COc1ccc(CC(=O)N/N=C/c2cc([N+](=O)[O-])cc(Br)c2O)cc1 | -79.9% (active)

SMILES | max response, negative = inhibition
O=C(Nc1cccc(S(=O)(=O)NC2=NCCC2)c1)c1ccc(F)cc1F | 5.01%
CCc1nn(CCCN2CCN(c3cccc(Cl)c3)CC2)c(=O)n1CCOc1ccccc1 | -77.2% (active) and -89.6% (active)
O=C(CN1C(=O)c2cccc3cccc1c23)Nc1ccccc1 | 5.41%
Cc1ccccc1OCC(=O)Nc1ccc(N2CCN(C(=O)C(C)C)CC2)c(Cl)c1 | 26.3%
Cc1ccc(CN2CC(N3CCC(Cc4ccccc4)CC3)CS2(=O)=O)cc1 (centres undefined) | 6.13%
CCCOc1ccc(Cn2c(O)cc(=O)[nH]c2=O)cc1 | -8.86%
Cc1cccn2c(=O)c3cc(C(=O)NC4CCCCC4)sc3nc12 | -12.3%
Cc1cc(C)cc(NC(=O)C2CCCN2S(=O)(=O)c2cccc3cccnc23)c1 (centres undefined) | -1.4%
Cc1cccc(-n2c(O)c(C=Nc3ccccc3N)c(=O)[nH]c2=O)c1 | -114% (active)
O=C(NCc1ccc2c(c1)OCO2)c1ccc(Cl)s1 | -10.3%
O=[N+]([O-])c1cc(Cl)cc(/C=N/NC(=S)Nc2cc(S(=O)(=O)N3CCOCC3)ccc2Cl)c1O | -50.3% (active)
Cn1c(C(=O)NCCCN2CCCCC2)cc2sccc21 | -17.4%
COc1ccc(-n2cc(CN(C)Cc3n[nH]c(=O)[nH]3)c(-c3cccc(F)c3)n2)cc1 | 0.876%
O=C(CCCN1CCc2[nH]c3ccc(F)cc3c2C1)c1ccc(F)cc1 | -89.2% (active)
COc1ccc(C(=O)O)cc1S(=O)(=O)NC1CCN(Cc2ccccc2)CC1 | 8.04%
Oc1ccc2ccccc2c1N=Nc1nccs1 | -67.4% (active)
O=C(CSc1ccc(-c2ccccc2)nn1)NCC1CCCO1 (centres undefined) | -1.73%
Cc1cc(Cl)ccc1C(=O)C1CCCN(C(=O)c2ccc3c(c2)OCO3)C1 (centres undefined) | -7.01%
CCc1nc2c(OCCOc3ccc(F)cc3)cccn2c1N(C)C(=O)c1ccccc1F | 9.16%
